{
  "source": "PubChem BioAssay (NCI)",
  "note": "This is part of a sample that, as a whole, favours compounds with a hit. Of some 83,000 tested, about 20% had one in any assay.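 Results are percent growth after 48 hours of single-concentration exposure. 100 means growth as in untreated cells, lower positive values show inhibition; negative values down to -100 show cell death.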 Values without a mark were called inactive. Active and inactive are the calls of the source.",
  "data": [
    {"tested_on": "HCT-15 colon", "assay": "NCI-60 one-dose screen, 48 h (100 = growth as untreated, 0 = no growth, -100 = all killed)", "details": "10 µM", "protocol": "Growth inhibition of the HCT-15 human tumor cell line is measured as a screen for anti-cancer activity. Cells are grown in 96 well plates and exposed to the test compound for 48 hours. Compounds are tested at a single concentration, which is 10^-5 M for most compounds. The reported endpoint is percent growth (GI% or GIPRCNT), where numbers from 0 - 100% represent growth inhibition, and numbers from -100% - 0 represent cell death. For example, a value of 40 represents 60% growth inhibition. A value of 0 means no net growth occurred over the course of the experiment. A value of -40 indicates 40% of cells at the beginning of the experiment died by the end of the experiment. A value of -100 means all cells are dead at the end of the experiment.\nNCI-60 Human Tumor Cell Lines Screen was performed using the standard one-dose NCI protocol, which is described in more detail at https://dtp.cancer.gov/discovery_development/nci-60/default.htm.\nCompounds with GIPRCNT values below 10 were considered active. Activity score was based on GIPRCNT using the following formula: […]\nScore is 0 for GIPRCNT values of 100 or above, 50 for GIPRCNT values of 0, and 100 for GIPRCNT values of -100.", "values": [
      {"smiles": "C#C[C@]1(O)CC[C@H]2[C@@H]3CC[C@H]4CC(F)(F)CC[C@]4(C)[C@H]3CC[C@@]21C", "growth": "94.6%"},
      {"smiles": "CCNC(=S)NN", "growth": "86.1%"},
      {"smiles": "O=C(Nc1cccc(Cl)c1)Nc1cc2ncncc2cc1OCc1cccc(F)c1", "growth": "0.775% (active)"},
      {"smiles": "O=C(/C=C/c1nnc2n(Cc3ccccc3)c(=O)c3c4c(sc3n12)CCCC4)c1ccccc1", "growth": "88%"},
      {"smiles": "Cc1ccc(NC(=O)/C=N/O)cc1C", "growth": "98.1%"},
      {"smiles": "Brc1ccc(-c2cn3ccnc3c(-c3ccc(Br)cc3)n2)cc1", "growth": "21.6%"},
      {"smiles": "Cc1nnc2c3nnc(-c4ccc(Cl)cc4)n3c3ccccc3n12", "growth": "97.4%"},
      {"smiles": "COc1cc([C@@H]2c3cc4c(cc3[C@H](SC(=N)N)[C@H]3COC(=O)[C@H]23)OCO4)cc(OC)c1OC", "growth": "11.8%"},
      {"smiles": "COC(=O)[C@]12CC[C@@H](C)[C@H](C)[C@@H]1C1=CC[C@@H]3[C@@]4(C)CC(=O)[C@H](O)[C@@](C)(CO)[C@@H]4C(=O)C[C@@]3(C)[C@]1(C)CC2", "growth": "-15.1% (active)"},
      {"smiles": "N/C(=N\\O)c1cn(C2OC(CO)C(O)C2O)c2ncnc(N)c12", "note": "(stereo not given)", "growth": "7.46% (active)"},
      {"smiles": "COC1OC2COC(c3ccccc3)OC2C(=O)C1NC(=O)c1ccccc1", "note": "(stereo not given)", "growth": "101%"},
      {"smiles": "O=C(c1ccc(Cl)cc1)c1no[n+]([O-])c1C(=O)c1ccc(Cl)cc1", "growth": "95.7%"},
      {"smiles": "O=c1c2cccc3c(Nc4ccc(Br)cn4)ccc(c32)c2nc3ccccc3n12", "growth": "72%"},
      {"smiles": "COc1cc(OC)cc(-c2ccc(-c3ccc(C(=N)N)cn3)o2)c1", "growth": "6.84% (active)"},
      {"smiles": "COc1cccc(-c2nnc(COc3ccc(-c4nc5ccc(C)cc5[nH]4)cc3OC)o2)c1", "growth": "18.5%"},
      {"smiles": "O=[N+]([O-])c1ccc(Br)o1", "growth": "105%"},
      {"smiles": "O=C(CCCC(=O)N/N=C/c1cc(Cl)ccc1O)N/N=C\\c1cc(Cl)ccc1O", "growth": "28.1%"},
      {"smiles": "COc1cccc(C(=O)NNc2nc(N3CCOCC3)nc(N3CCN(C(c4ccccc4)c4ccccc4)CC3)n2)c1", "growth": "89.2%"},
      {"smiles": "CCCCC(CC#N)(CCC)CCC", "growth": "99%"},
      {"smiles": "COc1cc(-c2nc3ccc(C)cc3[nH]2)ccc1OCC(=O)N=Nc1c(O)[nH]c2ccccc12", "growth": "52.7%"},
      {"smiles": "COc1cccc(C2(C)Nc3ccccc3-c3nc4ccccc4n32)c1", "note": "(stereo not given)", "growth": "105%"},
      {"smiles": "N#CN1CC[C@H](C(=O)Nc2ncc(-c3ccncc3)s2)C1", "growth": "2.59% (active)"},
      {"smiles": "CCCC(C)c1ccc(OCCCCCCN2CCNCC2)cc1", "note": "(stereo not given)", "growth": "-39.3% (active)"},
      {"smiles": "CNC(=S)Sc1ccc([N+](=O)[O-])cc1[N+](=O)[O-]", "growth": "36.8%"},
      {"smiles": "O=C(O)CNS(=O)(=O)c1ccc(OCCOc2ccc(S(=O)(=O)NCC(=O)O)cc2)cc1", "growth": "96%"},
      {"smiles": "Cc1ccc2c3c(cccc13)-c1ccccc1C2=O", "growth": "85%"},
      {"smiles": "O=C1/C(=C/c2ccc([N+](=O)[O-])s2)Oc2ccc(Cl)cc21", "growth": "-40% (active)"},
      {"smiles": "CC(C)=C1CCC(C)C/C1=N\\N=C(N)N", "note": "(stereo not given)", "growth": "99.7%"},
      {"smiles": "COc1ccc(-c2cc(/C=C3\\C(=O)Nc4cc(Cl)ccc43)[nH]n2)cc1OC", "growth": "51.2%"},
      {"smiles": "COc1cc(OC)cc(N2CCN(C(=O)Nc3nc4cc(F)ccc4nc3OC)CC2)c1", "growth": "7.06% (active)"},
      {"smiles": "CC(C)/C=N/NC(N)=S", "growth": "90.6%"},
      {"smiles": "NC(=O)C12C(=O)NC(=O)C1(C(=O)O)C21CCCC1", "note": "(stereo not given)", "growth": "107%"},
      {"smiles": "COc1cc(-c2n/c(=C\\c3c(O)[nH]c4ccccc34)cc3c2=Nc2ccccc2-3)cc(OC)c1OC", "growth": "14.3%"},
      {"smiles": "COc1ccc(C2=Cc3ccc(OC(C)=O)cc3OC2)cc1", "growth": "82.4%"},
      {"smiles": "CN(C)c1ccc2c(c1)OC(N)=C(C#N)C2c1ccc2c(c1)CCO2", "note": "(stereo not given)", "growth": "18%"},
      {"smiles": "COCc1cc2c(cc1Br)OCO2", "growth": "100%"},
      {"smiles": "Cc1cc(C)c(C(=O)OC(C)CNC2CCCCC2)c(C)c1", "note": "(stereo not given)", "growth": "97.5%"},
      {"smiles": "COc1ccc2nc(-c3ccccc3)cc(C(C)=O)c2c1", "growth": "94.9%"},
      {"smiles": "O=C(O)c1ccccc1C(=O)c1cccc2c(F)cccc12", "growth": "104%"},
      {"smiles": "CC(=O)c1c(O)cc2c3c1OC(C)(C)C1CCC(C)(CC31)O2", "note": "(stereo not given)", "growth": "97.5%"}
    ]}
  ]
}
